HIF-2a inh: HIF-2a inhibition; 360,000 compounds, 0.72% hits; 786-0 RCC cells HIF-2a reporter, luciferase luminescence, overnight; inhibition, % at 18.8 µM; AID 624352;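 active = inhibition of the luminescence signal of 40% or more relative to plate controls, in a single-dose primary screen at 18.75 µM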
TRPM1 prom inh: reduces MITF-dependent TRPM1 promoter luciferase signal; 330,000 compounds, 0.83% hits; SK-MEL-5 TRPM1 promoter luciferase, 24 h; inhibition, % at 12.5 µM;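 active = mean inhibition across replicates of 60% or more, whatever share of single replicates reaches that level; inconclusive = some that reach 60%, reason not given; inactive = mean inhibition across replicates below 60%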
Peg3 prom inh: inhibitors of Peg3 promoter | HeLa PEG-Prom luciferase reporter, luminescence, overnight | inhibition, % at 20 µM | 360,000 compounds, 1.7% hits;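 active = inhibition of at least 50% at 20 µM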
KKLEB tox: reduces viability of KKLEB cystic fibrosis airway cells | KKLEB CF airway cells viability, ATPlite luminescence, overnight; active compounds read low; cells stimulated with P. aeruginosa culture filtrate | activity change (cytotoxicity), % at 5 µM | 360,000 compounds, 0.36% hits | AID 602141;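 active = corrected activity change at or below -50% at 5 µM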
CF NFkB block: cystic fibrosis NF-kB activation inhibition; inhibition, % at 5 µM; 360,000 compounds, 0.86% hits; KKLEB NF-kB-GFP reporter, PAF-induced, GFP fluorescence overnight; AID 588850;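 active = at least 50% inhibition at 5 µM, scaled per plate between neutral and stimulator controls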;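 note: PAF is a Pseudomonas aeruginosa culture filtrate used as stimulus; plate controls were PAF-stimulated DMSO wells for no effect and unstimulated DMSO wells for full effect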
CHOP inhibitor: inhibitors of CHOP induction in ER stress response. CHO-K1 CHOP-promoter luciferase, tunicamycin-induced, 15-18 h. AID 2732. inhibition, % at 10 µM. 220,000 compounds, 3.8% hits;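 active = compounds that reduced the stress-induced luciferase reporter signal by more than about 70% of percent inhibition, limit read from the data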;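 note: 0% = tunicamycin plus vehicle and 100% = wells without tunicamycin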
* = called active by the depositor; ? = inconclusive; nt = no result given. Sampled rows, rich in hits. Any-hit rate of the full collection: about 4.3%.

SMILES	HIF-2a inh	TRPM1 prom inh	Peg3 prom inh	KKLEB tox	CF NFkB block	CHOP inhibitor
COc1cc([N+](=O)[O-])ccc1-c1ccc(/C=N\n2cnnc2)o1	4.2	9.4	11.9	1.8	-65.6	nt
CCC(=O)Nc1ccc(NC(=O)CSc2nc3cc4c(cc3cc2C)CCC4)cc1	14.0	1.7	10.9	-6.7	-1.7	94.4*
CC(=O)c1cc(-c2ccccc2)n(CC(=O)NC2CCCC2)c1C	20.2	1.3	-0.7	5.5	-3.4	10.5
CC(C)NC(=O)C1(C)CN(S(C)(=O)=O)CC(=O)N1Cc1cccc(C(F)(F)F)c1 (configuration not stated)	3.3	nt	nt	nt	nt	nt
O=C(Nc1ccc(S(=O)(=O)Nc2ncccn2)cc1)c1ccc2ncsc2c1	-7.6	7.3	8.0	-4.6	-13.5	18.0
COc1ccc([N+](=O)[O-])cc1N(CC(=O)N1CCN(Cc2ccccc2)CC1)S(C)(=O)=O	20.0	-2.2	17.4	-0.6	-14.9	nt
CC(C)NC(=S)N=Nc1c(O)[nH]c2ccc(C(C)C)cc12	28.9	18.3	10.6	-15.3	5.1	34.4
O=C1NC(c2ccccc2)N=C2Oc3ccccc3C=C12 (configuration not stated)	19.5	5.5	2.8	7.8	25.4	nt
Cc1ccc(C(=O)N/C(=C/c2ccco2)C(=O)NCCc2c[nH]c3ccccc23)cc1	-25.9	7.8	-24.6	-9.2	3.9	4.8
Cc1nccn1-c1cc(C(C)(C)C)nc2c(-c3ccccc3)cnn12	-52.1	-21.2	-24.6	9.7	10.1	79.5*
Oc1ccccc1-c1cc(C(F)(F)C(F)F)nc(-c2ccccc2)n1	-5.2	10.4	7.6	5.8	15.7	29.1
CC(OC(=O)C1CC1)C(=O)Nc1cc(C(F)(F)F)ccc1Cl (configuration not stated)	3.3	7.6	-0.1	4.7	13.5	2.0
Cc1ccc(OCCCC(=O)Nc2nc3ccccc3[nH]2)cc1	-35.4	-7.2	-3.6	-12.2	13.5	-14.0
Cc1ccc(C)n1-n1c(C)nc2sc(-c3ccccc3)cc2c1=O	-125.4	-64.3	-100.2	-10.4	6.0	76.9*
CCc1ccc2c(c1)NC(=O)C2(C)Cc1ccc(C(F)(F)F)nc1 (configuration not stated)	4.1	nt	-2.8	6.7	-0.1	nt
O=C(Nc1nc(-c2cccc3ccccc23)cs1)c1cnccn1	-85.5	7.8	-58.2	0.7	-6.6	92.5*
CCCCCn1c(SCc2cccc(C)c2)nc2c1c(=O)[nH]c(=O)n2C	20.9	nt	39.1	-5.2	-6.0	92.4*
CN1CC=C2C(C#N)=C(N)C(C#N)(C#N)[C@H](c3cccc(Cl)c3)C2C1 (some centres not stated)	14.4	8.7	8.0	10.4	-8.2	20.5
COc1ccc(C(=O)C(CN2CCOCC2)c2ccccc2)cc1F (configuration not stated)	30.6	54.1	95.2*	-35.1	36.1	nt
c1ccc(CNc2c(-c3cccc(SC4CCCCC4)c3)nc3ccccn23)cc1	-179.6	5.0	85.8*	-16.7	16.8	nt
Cc1ccc(C)c(NC(=O)Cn2cnc3c(oc4ccccc43)c2=O)c1	9.9	11.3	11.4	4.8	2.0	72.0*
Cc1cc(C)n(CCNS(=O)(=O)c2ccccc2)n1	7.3	-3.7	7.2	-2.9	-2.1	nt
COc1ccc(CCNC(=O)Nc2ccc3nc([C@@H]4O[C@H](CO)[C@@H](O)[C@H](O)[C@H]4O)[nH]c3c2)cc1Br	-6.8	nt	-0.8	-0.2	-24.6	nt
CSC1CCCCC1(O)CSc1nc2c(cc1C#N)CCCC2 (configuration not stated)	23.6	-14.8	19.3	-0.1	-8.8	85.2*
O=c1[nH]c(CSc2nc3ccccc3o2)nc2c1cnn2-c1ccccc1	16.0	0.7	52.7*	-5.4	-3.0	73.8*
SMILES	HIF-2a inh	TRPM1 prom inh	Peg3 prom inh	KKLEB tox	CF NFkB block	CHOP inhibitor
O=[N+]([O-])c1cccnc1N1CCC(c2cc(-c3ccc(Cl)cc3)n[nH]2)CC1	-48.7	17.8	2.4	4.3	6.8	99.8*
C/C(=C\c1ccc(C(=O)O)cc1)c1ccc2c(c1)C(C)(C)CCC2(C)C	30.8	-1.8	0.8	-9.0	91.0*	0.3
O=C(COC(=O)c1ccccc1)NCC1COc2ccccc2O1 (configuration not stated)	0.7	nt	0.5	0.2	-14.4	nt
CCCCCSc1nc2c(cnn2-c2ccccc2)c(=O)[nH]1	14.2	7.7	17.8	-3.3	3.4	71.2*
Cc1ccc(S(=O)(=O)N2CCOCC2)cc1NC(=O)COc1ccc(C(=O)c2ccccc2)cc1	-10.9	6.0	61.2*	-15.4	2.0	nt
CCN(CC)c1ccc(NC(=O)c2cnc3ccccn3c2=O)c(C)c1	-142.5	-30.9	-82.6	12.1	-4.3	80.8*
CCOc1ccc2nc3cc(N=Nc4ccc(N)nc4N)ccc3c(N)c2c1	11.3	72.8*	74.0*	-2.3	-99.7	nt
O=C(NCc1cccnc1)c1cc(C2CCCCN2C(=O)c2ccc(Cl)cc2)on1 (configuration not stated)	-0.4	nt	-5.7	4.1	-18.4	nt
Cc1cc(/C=C2\SC(=S)N(C)C2=O)c(C)n1-c1ccc(O)cc1	45.4*	75.9*	62.1*	-3.8	-7.6	58.3
Cc1sc2ncnc(NCC3COc4ccccc4O3)c2c1C (configuration not stated)	-26.5	31.9	-4.8	-2.4	10.9	76.1*
CN(Cc1cn(Cc2ccc(Cl)cc2)nn1)C1CN(Cc2cn(Cc3ccc(Cl)cc3)nn2)S(=O)(=O)C1 (configuration not stated)	-8.7	nt	nt	nt	nt	nt
COCCN(C(=O)COC(=O)CCc1c[nH]c2ccccc12)c1c(N)n(Cc2ccccc2)c(=O)[nH]c1=O	11.0	8.9	-25.2	-4.3	3.1	nt
O=C1CCC(C(=O)Nc2cccc(Br)c2)N1 (configuration not stated)	9.0	9.3	2.9	-11.0	6.0	nt
COc1ccc(C(=O)NCN2CCN(c3ccccc3)CC2)cc1OC	7.3	nt	0.4	6.7	5.4	nt
Cc1cc(NC(=O)c2c(-c3c(Cl)cccc3Cl)noc2C)n(C)n1	11.1	-15.0	3.1	0.9	4.8	-3.6
CN(CC(=O)Nc1ccc(F)cc1)C(=O)c1cc(-c2cccs2)nn1-c1ccccc1	9.1	6.8	33.9	-10.0	6.1	nt
COc1ccc(N2CCN(C(=O)Cc3ccc(Cl)cc3)CC2)cc1	-1.2	10.6	5.9	4.1	-5.2	nt
Cc1sc2nc(CN(C(=O)NC3CCCCC3)C3CCCCC3)[nH]c(=O)c2c1C	13.0	20.1	50.1*	-4.6	-10.9	18.7
Cc1cccc(N2CCN(C(=O)C34CC5CC(CC(C5)C3)C4)CC2)c1C	23.7	9.4	15.6	6.7	-3.2	71.8*
O=C(Nc1ccc(Br)cc1)c1ccc(F)c(S(=O)(=O)NCc2cccs2)c1	5.8	26.5	17.0	-12.0	10.6	93.0*
